High-throughput results as filed in PubChem.
hgDAF-12 ag – H. glycines DAF-12 receptor agonists, primary screen, cell-based, luminescence, HEK293, GAL4 fusion, UAS-luciferase; Nuclear hormone receptor DAF-12 (Heterodera glycines), GAL4 fusion; HEK293 GAL4-hgDAF12 UAS-luciferase reporter, agonist luminescence; normalized to butyrate control; activation, % at 6.8 µM; hit rate 1.8% among 370,000;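 active = activation above a cutoff set at the mean of all screened compounds plus 3 SD, cut at about 10% in these data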;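 also: 0% = DMSO wells and 100% = sodium butyrate wells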
hcDAF-12 act – H. contortus DAF-12 nuclear receptor activators, primary screen, cell-based, luminescence, HEK293, lit1-tk-luc reporter. HEK293 hcDAF-12 lit1-tk-luc reporter; 0% DMSO, 100% Δ7-dafachronic acid. activation, % at 6.8 µM. hit rate 1.4% among 370,000. AID 652067, 2013;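 active = activation above the mean of all tested compounds plus 3 SD, cut at about 5.5% in these data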;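 also: 100% = response to 3 µM Δ7-dafachronic acid high control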
DAX1 inh-1 – DAX1 (NR0B1) inhibitors on StAR promoter, primary screen, cell-based, luminescence, SF-1 (NR5A1), full-length DAX-1; inhibition, % at 6.8 µM; HEK293T StAR-luciferase reporter, SF-1/DAX-1 repression relief; AID 652010, 2013; hit rate 1.1% among 370,000;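 active = inhibition above the mean over all tested compounds plus 3 SD, cut at about 3.6% in these data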;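 also: 0% = DAX-1 cells with DMSO and 100% = cells lacking DAX-1 with DMSO; higher inhibition means more luminescence from relief of DAX-1 repression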
DAX1 inh-2 – DAX1 (NR0B1) inhibitors, primary screen, cell-based, HEK293, Gal4-DAX1, luciferase luminescence | HEK293 Gal4-DAX1 luciferase reporter | AID 504766, 2011 | Nuclear receptor subfamily 0 group B member 1 (Homo sapiens), P51843 | hit rate 0.99% among 340,000 | inhibition, % at 6.75 µM;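 active = inhibition above the mean over all tested compounds plus 3 SD, cut at about 4.2% in these data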;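 also: 0% = DAX1-transfected cells with DMSO and 100% = empty-vector control cells with DMSO; inhibition shows as a rise in luminescence from relieved DAX1 repression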
Target sequence (P51843 207-470 limits assumed): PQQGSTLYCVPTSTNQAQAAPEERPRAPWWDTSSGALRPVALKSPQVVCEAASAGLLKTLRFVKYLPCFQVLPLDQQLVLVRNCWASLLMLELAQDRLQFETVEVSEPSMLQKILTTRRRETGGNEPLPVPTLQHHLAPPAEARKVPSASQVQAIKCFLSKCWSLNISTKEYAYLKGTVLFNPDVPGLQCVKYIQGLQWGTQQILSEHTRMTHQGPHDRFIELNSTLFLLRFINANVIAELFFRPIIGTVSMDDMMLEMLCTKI
ssDAF12 agonist – S. stercoralis DAF-12 nuclear receptor activators, primary screen, cell-based, luminescence, HEK293, GRIP1 co-expression, lit1-tk-luc; HEK293 ssDAF-12/GRIP1 lit1-tk-luc reporter; % of 3 µM dafachronic acid response; activation, % at 6.8 µM; hit rate 1% among 370,000;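 active = activation above the mean over all tested compounds plus 3 SD, cut at about 0.9% in these data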;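 also: 0% = DMSO-only wells and 100% = 3 µM delta7-dafachronic acid wells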
* = called active by the depositor. In the library only some 4.1% were active in any assay of this set; here they are far more common.

C=CCN1C(=O)[C@H](CC(=O)N2CCSCC2)[C@@]2(C(=O)OCC)CCCC=C12 was read as hgDAF-12 ag 1, hcDAF-12 act -3, DAX1 inh-1 1 and ssDAF12 agonist 0.
Screening O=C1OCCN1C(=O)[C@H]1[C@H](c2ccc(Cl)cc2)C(c2ccc(F)cc2)=NN1c1ccccc1 returned hgDAF-12 ag 3, hcDAF-12 act 1, DAX1 inh-1 3.8*, DAX1 inh-2 0 and ssDAF12 agonist -1.
`O=C(CN(c1cccc(Br)c1)S(=O)(=O)c1ccccc1)N/N=C/c1cc([N+](=O)[O-])ccc1O` gave hgDAF-12 ag -6, hcDAF-12 act -1, DAX1 inh-1 -1 and ssDAF12 agonist -2.
`N#CC1=C(N)Oc2c(O)cc3ccccc3c2C1c1ccsc1` (stereo not drawn) gave hgDAF-12 ag 0, hcDAF-12 act 0, DAX1 inh-1 0, DAX1 inh-2 -2 and ssDAF12 agonist 6.0*.
Screening CC(=O)Nc1ccc(S(=O)(=O)C(C#N)c2nc3ccccc3nc2NCCCO)cc1 (stereo not drawn) returned hgDAF-12 ag -3, hcDAF-12 act -2, DAX1 inh-1 0, DAX1 inh-2 5.3* and ssDAF12 agonist -2.
`CCOc1cc(-c2noc(-c3cccnc3)n2)ccc1OC` gave hgDAF-12 ag 1, hcDAF-12 act -1, DAX1 inh-1 1, DAX1 inh-2 4.6* and ssDAF12 agonist -1.
Screening CC(C)C[C@H]1COc2cccc(N3CCCC3)c2S(=O)(=O)N1C returned hgDAF-12 ag -2, hcDAF-12 act -3, DAX1 inh-1 0 and ssDAF12 agonist -1.
Screening COc1ccc2[nH]c3c(c2c1)CCNC3=O returned hgDAF-12 ag 11*, hcDAF-12 act 1, DAX1 inh-1 0, DAX1 inh-2 1 and ssDAF12 agonist -2.
Cc1ccccc1Cn1nnc(-c2cccc(C(=O)O)c2)n1 was read as hgDAF-12 ag 12*, hcDAF-12 act 4, DAX1 inh-1 3, DAX1 inh-2 -2 and ssDAF12 agonist -1.
Screening C=CCOC(=O)Nc1nc(CCNC(=O)OC(C)(C)C)c(C(=O)O)s1 returned hgDAF-12 ag -1, hcDAF-12 act 1, DAX1 inh-1 -1 and ssDAF12 agonist -1.
Screening Cc1noc(C(=O)Nc2ccc(F)cc2F)c1Cl returned hgDAF-12 ag 3, hcDAF-12 act 0, DAX1 inh-1 0, DAX1 inh-2 4.2* and ssDAF12 agonist 0.
For O=C(c1ccc(Cl)cc1)N1CCN(c2ccccn2)CC1 the results were hgDAF-12 ag 1, hcDAF-12 act -3 and ssDAF12 agonist -2.
Screening Cc1ccc(-n2c(SCC(=O)N(C)C3CCS(=O)(=O)C3)nc3ccccc3c2=O)cc1 (stereo not drawn) returned hgDAF-12 ag -2, hcDAF-12 act 0, DAX1 inh-1 1, DAX1 inh-2 -1 and ssDAF12 agonist -1.
COc1ccc(/C=N/NC(=O)c2[nH]ncc2Br)c(OC)c1 was read as hgDAF-12 ag 11*, hcDAF-12 act 1, DAX1 inh-1 1, DAX1 inh-2 2 and ssDAF12 agonist 0.
Screening CC(C)(C)C(=O)OC12CCCN(C1)/C(=C/c1ccc(C#N)cc1)C2 (stereo not drawn) returned hgDAF-12 ag -1, hcDAF-12 act 1, DAX1 inh-1 0 and ssDAF12 agonist 0.
`COc1ccc(N=Nc2ccc(CO)cc2)cc1` gave hgDAF-12 ag 10, hcDAF-12 act 7.3*, DAX1 inh-1 1, DAX1 inh-2 2 and ssDAF12 agonist 1.3*.
For Cc1ccc2c(C)c(C(=O)N(C)C(C)c3ccon3)oc2c1C (stereo not drawn) the results were hgDAF-12 ag 6, hcDAF-12 act 1, DAX1 inh-1 4.2*, DAX1 inh-2 2 and ssDAF12 agonist 0.
For CN(C)S(=O)(=O)c1ccc(C(=O)N2CCN(C(=O)C3CCCO3)CC2)cc1 (stereo not drawn) the results were hgDAF-12 ag 3, hcDAF-12 act -2, DAX1 inh-1 1, DAX1 inh-2 0 and ssDAF12 agonist -1.
Screening Cc1cc2[nH]c3c4ccccc4nc(C)c3c2cc1C returned hgDAF-12 ag 2, hcDAF-12 act 4, DAX1 inh-1 -1, DAX1 inh-2 1 and ssDAF12 agonist 0.
Screening O=C(COc1ccccc1)Nc1nc2cc3c(cc2s1)OCO3 returned hgDAF-12 ag 5, hcDAF-12 act 6.1*, DAX1 inh-1 3, DAX1 inh-2 0 and ssDAF12 agonist 0.
Screening O=C(Cn1cnc2ccccc2c1=O)c1ccc2c(c1)OCCO2 returned hgDAF-12 ag 11*, hcDAF-12 act 3, DAX1 inh-1 2, DAX1 inh-2 2 and ssDAF12 agonist 0.
`Cc1ccc(OCC(=O)Nc2ccccc2F)cc1` gave hgDAF-12 ag 13*, hcDAF-12 act 4, DAX1 inh-1 2, DAX1 inh-2 6.1* and ssDAF12 agonist 0.
Screening Cn1c(CN2CCOCC2)nnc1SCC(=O)Nc1ccc([N+](=O)[O-])cc1O returned hgDAF-12 ag -3, hcDAF-12 act -2, DAX1 inh-1 0, DAX1 inh-2 1 and ssDAF12 agonist -1.
O=C(Oc1cccc(-c2cnc3ccccc3n2)c1)c1ccco1 was read as hgDAF-12 ag 10, hcDAF-12 act 6.5*, DAX1 inh-1 2, DAX1 inh-2 3 and ssDAF12 agonist 1.
For Cc1nc(NC(=O)c2ccc(Br)o2)ccc1Br the results were hgDAF-12 ag 5, hcDAF-12 act 4, DAX1 inh-1 4.0*, DAX1 inh-2 0 and ssDAF12 agonist 0.
Cc1ccc(NC(=S)NCc2ccc3c(c2)OCO3)cc1 was read as hgDAF-12 ag 0, hcDAF-12 act -1, DAX1 inh-1 1, DAX1 inh-2 2 and ssDAF12 agonist 0.
For COC(=O)c1cnn(-c2ccc(Cl)cc2)c1/C=N/NC(=S)Nc1ccccc1 the results were hgDAF-12 ag 0, hcDAF-12 act -4 and ssDAF12 agonist -2.
Screening O=C(OCc1nnc(-c2ccccc2)o1)C12CC3CC(CC(Br)(C3)C1)C2 returned hgDAF-12 ag 2, hcDAF-12 act 0, DAX1 inh-1 1, DAX1 inh-2 4.8* and ssDAF12 agonist -1.
Screening COCC(=O)N1CCCc2ccccc21 returned hgDAF-12 ag 4, hcDAF-12 act 6.3*, DAX1 inh-1 0, DAX1 inh-2 0 and ssDAF12 agonist 0.
`Cc1cc(-c2nnc(CCC(=O)N3CCN(Cc4cccc(F)c4)CC3)o2)c(C)o1` gave hgDAF-12 ag -1, hcDAF-12 act 0, DAX1 inh-1 0, DAX1 inh-2 6.3* and ssDAF12 agonist 0.
`CCCSc1nc2cc(C)c(C)cc2n1CC(O)CO` (stereo not drawn) gave hgDAF-12 ag 4, hcDAF-12 act 0, DAX1 inh-1 0, DAX1 inh-2 -1 and ssDAF12 agonist -1.
